Reference: PubChem BioAssay (Tox21)
Values without a mark were called inactive. Records with an inconclusive call do not appear. Where a call stands in place of a potency, no number is given. Active and inactive are the calls of the source. Unless noted, calls come from the whole dose curve; as a rule, active = well fitted curve in the direction sought with a large enough effect in the repeat runs; inconclusive = weak or mixed curves; inactive = no such curve, though single readings can be large; an effect the other way counts as inactive or inconclusive.

Key:
[1] = qHTS assay for small molecules that induce genotoxicity in human embryonic kidney cells expressing luciferase-tagged ATAD5 (AID 651632); note: nearly all actives have a fitted effect of over 15% in size
How it was run: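 A rise in luciferase signal from ATAD5-tagged HEK293T cells marks genetic stress. Cells were exposed to compounds for 16 hr at 37C, 5% CO2, then luciferase was quantified after a 30 min room-temperature incubation with Amplite.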

[2] = qHTS assay for small molecules that induce genotoxicity in human embryonic kidney cells expressing luciferase-tagged ATAD5 - cell viability (AID 651634; calls by dose curve; note: nearly all actives have a fitted effect of over 25% in size; note: potency is the fitted concentration of half-maximal effect)
How it was run: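 Cytotoxicity counter-readout: after 15.5 hr compound treatment at 37C, live-cell protease activity in ATAD5-luciferase HEK293T cells measured by CellTiter-Fluor fluorescence, 30 min development at 37C.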

[3] = qHTS assay for small molecule disruptors of the mitochondrial membrane potential - cell viability (AID 720634; calls by dose curve; note: nearly all actives have a fitted effect of over 20% in size; note: potency is the fitted concentration of half-maximal effect)
How it was run: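 Cytotoxicity was quantified from ATP content by CellTiter-Glo luminescence in the same wells as the MMP dye read-out. HepG2 (2,000 cells/well) were plated overnight and exposed to compounds for 1 hr at 37 C.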

[4] = qHTS assay to test for compound auto fluorescence at 590 nm (red) in HepG2 cells (AID 720674)
How it was run: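 We screened compounds on adherent HepG2 cells, incubating them for an hour at 37 C in 5% CO2 before reading emission at 590 nm under 540 nm excitation; values reflect equivalence to Rose Bengal sodium fluorescence.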

[5] = qHTS assay to test for compound auto fluorescence at 535 nm (green) in HepG2 cells (AID 720675)
[6] = qHTS assay to test for compound auto fluorescence at 460 nm (blue) in HEK293 cells (AID 720678)
How it was run: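 Auto fluorescence in the blue band was quantified as triamterene equivalency. HEK293 cells were seeded at 2,000/well, dosed after a 4-5 hr attachment, and kept overnight at 37C before the 405/460 nm reading.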

[7] = qHTS assay to test for compound auto fluorescence at 590 nm (red) in HEK293 cells (AID 720679)
How it was run: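 Autofluorescence equivalency to Rose Bengal sodium, 540/590nm, in HEK293 cells exposed overnight to 23 nL compound per well.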

[8] = qHTS assay to test for compound auto fluorescence at 535 nm (green) in HEK293 cells (AID 720680)
[9] = qHTS assay to test for compound auto fluorescence at 460 nm (blue) in HEK293 cell free culture (AID 720681)
How it was run: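 Blue fluorescence (Ex 405/Em 460 nm, triamterene-equivalent) was read immediately after pin transfer of compound or DMSO into medium (DMEM, 10% FBS) without cells.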

[10] = qHTS assay to test for compound auto fluorescence at 535 nm (green) in HEK293 cell free culture (AID 720682)
How it was run: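 Intrinsic compound fluorescence is measured in culture medium containing 10% FBS, with excitation at 485 nm and detection at 535 nm, referenced to fluorescein.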

[11] = qHTS assay to test for compound auto fluorescence at 590 nm (red) in HEK293 cell free culture (AID 720683)
How it was run: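 Red-channel autofluorescence of compounds in culture medium (DMEM, 10% FBS), no cells, measured at 540/590 nm. Rose Bengal sodium is the reference fluorophore for equivalence.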

[12] = qHTS assay to test for compound auto fluorescence at 590 nm (red) in HepG2 cell free culture (AID 720684)
How it was run: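 Cell-free; medium MEM + 10% FBS; compound or DMSO added by pintool; read Ex 540/Em 590 nm; Rose Bengal sodium as red reference fluorophore.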

[13] = qHTS assay to test for compound auto fluorescence at 460 nm (blue) in HepG2 cell free culture (AID 720685)
How it was run: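 Cell-free plates of MEM plus 10% FBS received 23 nL compound or DMSO vehicle; blue-channel (405/460 nm) intensity scored against triamterene as reference fluorophore.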

[14] = qHTS assay to test for compound auto fluorescence at 535 nm (green) in HepG2 cell free culture (AID 720686)
[15] = qHTS assay to test for compound auto fluorescence at 460 nm (blue) in HepG2 cells (AID 720687)
How it was run: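 Blue-channel autofluorescence (Ex/Em 405/460 nm, triamterene-equivalent) was measured after 1 hr compound exposure at 37 C, 5% CO2. Cells were HepG2, plated overnight at 37 C in MEM plus 10% FBS.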

[16] = target: Glucocorticoid receptor (Homo sapiens) (UniProt P04150); test: qHTS assay to identify small molecule agonists of the glucocorticoid receptor (GR) signaling pathway (AID 720691; active = well fitted activation curve with a large enough effect in the signal ratio in the repeat runs, not every such curve was filed as active; the % refers to the signal ratio)
Chain of Glucocorticoid receptor (Homo sapiens) (P04150 whole entry, looked up): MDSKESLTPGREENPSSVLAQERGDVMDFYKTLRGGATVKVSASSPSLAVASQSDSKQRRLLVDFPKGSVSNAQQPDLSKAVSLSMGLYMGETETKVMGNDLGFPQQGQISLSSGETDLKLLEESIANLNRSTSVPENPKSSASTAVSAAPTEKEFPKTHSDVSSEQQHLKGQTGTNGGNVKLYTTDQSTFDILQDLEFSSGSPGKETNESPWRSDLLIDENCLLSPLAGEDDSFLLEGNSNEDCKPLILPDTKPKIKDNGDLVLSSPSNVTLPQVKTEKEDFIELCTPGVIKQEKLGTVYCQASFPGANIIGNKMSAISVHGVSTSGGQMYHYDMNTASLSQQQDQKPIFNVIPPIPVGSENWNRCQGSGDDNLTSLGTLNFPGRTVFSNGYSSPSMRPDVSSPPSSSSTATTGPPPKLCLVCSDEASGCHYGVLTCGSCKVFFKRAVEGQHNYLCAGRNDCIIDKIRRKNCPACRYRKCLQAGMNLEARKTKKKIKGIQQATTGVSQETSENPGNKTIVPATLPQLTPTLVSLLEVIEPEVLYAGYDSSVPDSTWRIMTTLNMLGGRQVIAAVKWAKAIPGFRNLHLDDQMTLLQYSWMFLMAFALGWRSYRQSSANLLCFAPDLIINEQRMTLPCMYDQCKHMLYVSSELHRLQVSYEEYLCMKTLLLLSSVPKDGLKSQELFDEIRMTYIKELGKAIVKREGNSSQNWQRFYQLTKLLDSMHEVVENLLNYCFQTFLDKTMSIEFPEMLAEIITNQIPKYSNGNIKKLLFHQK
How it was run: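 Agonist-mode qHTS in HeLa cells stably expressing a glucocorticoid-response-element beta-lactamase reporter. Fluorescence intensity read with FRET substrate (2 h, room temperature) after 18 h compound treatment at 37 C.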

[17] = qHTS assay for small molecule disruptors of the mitochondrial membrane potential (AID 720635); note: potency is the fitted concentration of half-maximal effect
How it was run: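 Mitochondrial membrane potential tracked with Mito-MPS dye, red aggregates (ex 540/em 590 nm) against green monomers (ex 490/em 535 nm). Compound treatment 1 hr at 37C, dye 30 min in HepG2.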

[18] = target: Glucocorticoid receptor (Homo sapiens) (UniProt P04150); test: qHTS assay to identify small molecule antagonists of the glucocorticoid receptor (GR) signaling pathway (AID 720692; active = well fitted inhibition curve with a large enough effect in the signal ratio in the repeat runs, not every such curve was filed as active; the % refers to the signal ratio; note: potency is the fitted concentration of half-maximal effect)
How it was run: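 Inhibition of dexamethasone-driven (5 nM final) beta-lactamase expression was measured in GRE-reporter HeLa cells over 18 h at 37C. Fluorescence was read after 2 h with the B/G FRET substrate at room temperature.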

[19] = qHTS assay for small molecule agonists of the p53 signaling pathway - cell viability (AID 651633; calls by dose curve; note: nearly all actives have a fitted effect of over 30% in size; note: potency is the fitted concentration of half-maximal effect)
How it was run: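 Viability counter-read: CellTiter-Glo luminescence (30 min, room temperature) in the same p53RE-bla plates. These plates had been exposed to compounds for 16 h at 37 C.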

SMILES	Potency [1]	Potency [2]	Potency [3]	outcome [4]	outcome [5]	Potency [6]	outcome [7]	outcome [8]	Potency [9]	outcome [10]	outcome [11]	outcome [12]	Potency [13]	outcome [14]	Potency [15]	Potency [16]	Potency [17]	Potency [18]	Potency [19]
CC1(C)CC/C(=C/c2ccc(Cl)cc2)C1(O)Cn1cncn1 (configuration not stated)	inactive	inactive	inactive	inactive	inactive	inactive	inactive	inactive	inactive	inactive	inactive	inactive	inactive	inactive	inactive	inactive			
O=C(CCl)Nc1ccccc1	inactive	48.6 µM (active)	inactive	inactive	inactive	inactive	inactive	inactive	inactive	inactive	inactive	inactive		inactive	inactive				
Nc1ccccc1C(=O)OC/C=C/c1ccccc1	inactive	inactive		inactive	inactive	inactive	inactive	inactive	inactive	inactive	inactive	inactive	inactive	inactive	inactive	inactive	19.4 µM (active)	inactive	
CC1(C)C(/C=C(\Cl)C(F)(F)F)C1C(=O)OC(C#N)c1cccc(Oc2ccccc2)c1 (configuration not stated)	inactive	inactive		inactive	inactive	inactive	inactive	inactive	inactive	inactive	inactive	inactive		inactive	inactive				
Oc1cc(Cl)c(Cl)c(Cl)c1	inactive	inactive			inactive	inactive	inactive	inactive	inactive	inactive	inactive		inactive	inactive	inactive	inactive	2.31 µM (active)		
Oc1ccc(C(=C(Cl)Cl)c2ccc(O)cc2)cc1	inactive	inactive		inactive	inactive	inactive	inactive	inactive	inactive	inactive	inactive	inactive	inactive	inactive	inactive				
CCCCCCCCc1ccc(O)cc1		inactive	15.4 µM (active)	inactive	inactive	inactive	inactive	inactive	inactive	inactive	inactive	inactive	inactive	inactive	inactive	inactive			12.3 µM (active)
CC(=O)Nc1ccc2c(c1)Cc1ccccc1-2		inactive	inactive	inactive	inactive	inactive	inactive	inactive	inactive		inactive	inactive	inactive	inactive	inactive				inactive
Fc1ccc(Oc2ccnc3cc(Cl)cc(Cl)c23)cc1	inactive	inactive		inactive	inactive	inactive	inactive	inactive	inactive	inactive	inactive	inactive	inactive		inactive	inactive	30.6 µM (active)		
N#CC(Cl)Cl		inactive	inactive		inactive	inactive	inactive	inactive	inactive		inactive	inactive	inactive	inactive	inactive				inactive
CC(C)[C@H](C(=O)OC(C#N)c1cccc(Oc2ccccc2)c1)c1ccc(OC(F)F)cc1 (some centres not stated)	inactive	inactive		inactive	inactive	inactive	inactive	inactive	inactive		inactive	inactive	inactive	inactive	inactive		17.2 µM (active)		
Nc1ccc(Cc2ccc(N)c(Cl)c2)cc1Cl	inactive	inactive		inactive	inactive	inactive	inactive	inactive	inactive		inactive	inactive		inactive	inactive	inactive		42.2 µM (active)	
O=C(O)C1C2CCC(O2)C1C(=O)O (configuration not stated)		inactive		inactive	inactive	inactive	inactive	inactive	inactive	inactive	inactive		inactive	inactive	inactive	inactive		inactive	inactive
CC(C)OC(=O)C(O)(c1ccc(Cl)cc1)c1ccc(Cl)cc1	inactive	inactive			inactive	inactive	inactive	inactive	inactive	inactive	inactive	inactive	inactive		inactive	inactive	24.3 µM (active)	30.9 µM (active)	
N#CCCC(Br)(C#N)CBr (configuration not stated)					inactive	inactive	inactive	inactive	inactive	inactive	inactive	inactive	inactive		inactive	inactive	61.1 µM (active)		inactive
